This passage reports binding signal results from publication PMC7862700, “An all-to-all approach to the identification of sequence-specific readers for epigenetic DNA modifications on cytosine”.

Experiment in all cases: DAPPL (digital affinity profiling via proximity ligation, sequencing); 10 mM Tris-HCl pH 7.5, 50 mM NaCl, 1 mM DTT, 4% glycerol, room temperature, 30 min; GST-TFs on glutathione beads, 16-mer random dsDNA library, 0.1% formaldehyde crosslink after washing; high values mean tight binding
Conditions in all cases: protein: recombinant; tags: N-terminal GST; dsDNA, one strand shown

The target of one test is T1, ELK1 (Homo sapiens, UniProt P19419 1-428).
T1 sequence: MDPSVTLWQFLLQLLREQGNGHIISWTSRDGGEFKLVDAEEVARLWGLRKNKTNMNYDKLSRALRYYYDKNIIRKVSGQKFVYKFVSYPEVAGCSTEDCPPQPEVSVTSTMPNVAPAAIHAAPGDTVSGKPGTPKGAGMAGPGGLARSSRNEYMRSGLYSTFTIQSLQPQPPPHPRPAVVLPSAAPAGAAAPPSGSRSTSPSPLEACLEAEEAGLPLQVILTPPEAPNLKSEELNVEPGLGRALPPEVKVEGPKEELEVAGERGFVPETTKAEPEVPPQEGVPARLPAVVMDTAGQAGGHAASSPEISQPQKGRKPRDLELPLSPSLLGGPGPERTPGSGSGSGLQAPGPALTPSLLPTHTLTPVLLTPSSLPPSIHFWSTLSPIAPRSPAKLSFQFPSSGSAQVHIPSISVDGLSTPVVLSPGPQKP
Summed up: (§1)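 GST fusions of human transcription factors were expressed in yeast and captured with glutathione beads. Once given DNA barcodes and pooled alongside a tag-only sample, they were incubated for 30 min at room temperature with 200 nmole of a random double-stranded 16-mer DNA library in Tris/NaCl/DTT/glycerol buffer, then washed, crosslinked (0.1% formaldehyde), proximity-ligated, PCR-amplified and sequenced on an Illumina NextSeq500. The binding signal of each hexamer is its read frequency for a factor divided by its frequency for the tag-only sample.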

The target of another test is T2, GABPA (Homo sapiens, UniProt Q06546 1-454).
T2 sequence: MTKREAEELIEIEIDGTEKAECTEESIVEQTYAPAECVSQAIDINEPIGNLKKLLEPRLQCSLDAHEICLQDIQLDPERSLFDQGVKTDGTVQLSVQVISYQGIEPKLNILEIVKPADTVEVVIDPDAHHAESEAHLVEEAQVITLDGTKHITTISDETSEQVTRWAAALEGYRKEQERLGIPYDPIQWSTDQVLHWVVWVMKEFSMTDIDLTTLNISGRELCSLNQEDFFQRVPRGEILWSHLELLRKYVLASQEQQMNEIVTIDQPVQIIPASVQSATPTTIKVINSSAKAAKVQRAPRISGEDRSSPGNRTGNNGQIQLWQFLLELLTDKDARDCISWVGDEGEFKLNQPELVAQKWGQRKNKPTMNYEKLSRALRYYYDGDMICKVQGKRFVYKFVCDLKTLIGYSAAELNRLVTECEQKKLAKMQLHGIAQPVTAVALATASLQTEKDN
In a few lines:
as §1

The next test has as its target T3, ERG (Homo sapiens, UniProt P11308 1-479).
T3 sequence: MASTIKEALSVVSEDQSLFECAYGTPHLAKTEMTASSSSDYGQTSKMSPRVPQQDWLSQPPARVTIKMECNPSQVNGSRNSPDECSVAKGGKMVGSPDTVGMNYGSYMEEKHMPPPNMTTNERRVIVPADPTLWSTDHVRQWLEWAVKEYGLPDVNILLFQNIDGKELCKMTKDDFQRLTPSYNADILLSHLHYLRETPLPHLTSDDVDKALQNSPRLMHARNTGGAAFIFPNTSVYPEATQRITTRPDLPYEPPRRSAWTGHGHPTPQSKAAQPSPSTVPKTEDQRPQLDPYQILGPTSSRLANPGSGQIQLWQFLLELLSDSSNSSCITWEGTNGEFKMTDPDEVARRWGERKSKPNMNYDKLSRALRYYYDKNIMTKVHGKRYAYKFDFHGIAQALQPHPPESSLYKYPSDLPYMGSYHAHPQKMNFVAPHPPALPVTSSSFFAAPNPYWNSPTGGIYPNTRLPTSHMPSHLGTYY
Summed up: as §1

The target in a further test is T4, EHF (Homo sapiens, UniProt Q9NZC4 1-300).
T4 sequence: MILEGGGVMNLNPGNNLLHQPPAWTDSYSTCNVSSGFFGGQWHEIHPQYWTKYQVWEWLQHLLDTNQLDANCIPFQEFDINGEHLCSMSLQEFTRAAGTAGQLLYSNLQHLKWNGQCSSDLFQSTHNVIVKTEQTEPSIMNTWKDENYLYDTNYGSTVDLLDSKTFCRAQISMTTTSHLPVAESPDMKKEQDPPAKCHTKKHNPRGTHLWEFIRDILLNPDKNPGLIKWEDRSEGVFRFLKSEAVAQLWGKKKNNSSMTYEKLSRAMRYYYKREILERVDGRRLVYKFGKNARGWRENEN
Summed up: as §1

A further test deals with SPI1 (Homo sapiens, UniProt P17947 1-270). In a few lines: as §1
In another test the target is SPIB (Homo sapiens, UniProt Q01892 1-262). Summed up: as §1
Chain of SPIB (Q01892 whole entry): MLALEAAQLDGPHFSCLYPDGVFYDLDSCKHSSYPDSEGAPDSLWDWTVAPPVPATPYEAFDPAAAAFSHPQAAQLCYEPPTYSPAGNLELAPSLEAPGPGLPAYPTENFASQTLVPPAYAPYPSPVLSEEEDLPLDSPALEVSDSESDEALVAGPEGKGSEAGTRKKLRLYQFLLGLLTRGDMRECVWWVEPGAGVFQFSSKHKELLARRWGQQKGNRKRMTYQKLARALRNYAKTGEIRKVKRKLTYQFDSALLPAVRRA
A further test concerns the target ETV5 (Homo sapiens, UniProt P41161 1-510). In a few lines: as §1
Another test has as its target T5, ETV2 (Homo sapiens, UniProt O00321 1-342).
T5 sequence: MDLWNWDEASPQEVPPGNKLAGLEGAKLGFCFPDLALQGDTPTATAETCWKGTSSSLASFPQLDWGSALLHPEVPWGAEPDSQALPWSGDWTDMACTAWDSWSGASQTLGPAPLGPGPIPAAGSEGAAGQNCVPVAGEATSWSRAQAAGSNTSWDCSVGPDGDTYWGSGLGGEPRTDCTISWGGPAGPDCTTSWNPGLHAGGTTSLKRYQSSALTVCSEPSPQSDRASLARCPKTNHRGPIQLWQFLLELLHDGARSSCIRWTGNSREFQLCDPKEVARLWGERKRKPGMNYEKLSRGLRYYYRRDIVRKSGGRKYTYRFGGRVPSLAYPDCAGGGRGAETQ
Summed up: as §1

A further test deals with T6, ELF3 (Homo sapiens, UniProt P78545 1-371).
T6 sequence: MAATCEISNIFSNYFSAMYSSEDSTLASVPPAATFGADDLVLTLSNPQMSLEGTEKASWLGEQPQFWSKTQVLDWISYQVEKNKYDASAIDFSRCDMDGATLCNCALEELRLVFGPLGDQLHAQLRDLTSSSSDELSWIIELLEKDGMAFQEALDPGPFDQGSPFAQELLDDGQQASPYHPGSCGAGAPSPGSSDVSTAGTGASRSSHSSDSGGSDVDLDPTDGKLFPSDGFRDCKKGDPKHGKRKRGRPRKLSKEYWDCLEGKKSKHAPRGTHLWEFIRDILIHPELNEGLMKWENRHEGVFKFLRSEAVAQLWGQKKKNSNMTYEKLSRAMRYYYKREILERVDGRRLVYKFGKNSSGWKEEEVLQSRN
In a few lines:
as §1

The target of a further test is T7, ERF (Homo sapiens, UniProt P50548 1-548).
T7 sequence: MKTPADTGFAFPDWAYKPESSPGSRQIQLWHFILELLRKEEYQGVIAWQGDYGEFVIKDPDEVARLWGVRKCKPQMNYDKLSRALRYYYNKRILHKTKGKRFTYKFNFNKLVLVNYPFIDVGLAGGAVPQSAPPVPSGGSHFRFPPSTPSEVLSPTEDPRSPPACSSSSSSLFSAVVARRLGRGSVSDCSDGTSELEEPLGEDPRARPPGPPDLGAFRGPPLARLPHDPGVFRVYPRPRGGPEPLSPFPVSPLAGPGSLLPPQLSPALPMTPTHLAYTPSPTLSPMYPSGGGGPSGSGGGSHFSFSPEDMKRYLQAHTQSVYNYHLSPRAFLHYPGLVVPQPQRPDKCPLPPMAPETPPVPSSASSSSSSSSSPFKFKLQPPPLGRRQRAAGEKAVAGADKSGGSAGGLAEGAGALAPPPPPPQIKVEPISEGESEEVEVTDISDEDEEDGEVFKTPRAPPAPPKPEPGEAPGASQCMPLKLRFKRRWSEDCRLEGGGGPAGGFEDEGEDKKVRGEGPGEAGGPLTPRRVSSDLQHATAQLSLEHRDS
Summed up: as §1

For another test, the target named is T8, ETS2 (Homo sapiens, UniProt P15036 1-469).
T8 sequence: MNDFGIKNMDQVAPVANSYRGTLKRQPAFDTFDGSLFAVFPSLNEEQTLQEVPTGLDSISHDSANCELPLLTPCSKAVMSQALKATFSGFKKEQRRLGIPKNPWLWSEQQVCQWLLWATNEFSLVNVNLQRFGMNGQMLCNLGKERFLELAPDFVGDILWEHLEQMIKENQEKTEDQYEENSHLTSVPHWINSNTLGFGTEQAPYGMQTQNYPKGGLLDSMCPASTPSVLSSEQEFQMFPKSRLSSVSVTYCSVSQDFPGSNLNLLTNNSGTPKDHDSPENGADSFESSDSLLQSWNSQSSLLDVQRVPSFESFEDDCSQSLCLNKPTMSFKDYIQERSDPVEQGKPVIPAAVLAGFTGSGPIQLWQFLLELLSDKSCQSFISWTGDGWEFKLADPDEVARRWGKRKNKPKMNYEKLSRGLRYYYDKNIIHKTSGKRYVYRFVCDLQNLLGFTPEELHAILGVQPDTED
In a few lines: as §1

The next test addresses T9, ETV7 (Homo sapiens, UniProt Q9Y603 1-341).
T9 sequence: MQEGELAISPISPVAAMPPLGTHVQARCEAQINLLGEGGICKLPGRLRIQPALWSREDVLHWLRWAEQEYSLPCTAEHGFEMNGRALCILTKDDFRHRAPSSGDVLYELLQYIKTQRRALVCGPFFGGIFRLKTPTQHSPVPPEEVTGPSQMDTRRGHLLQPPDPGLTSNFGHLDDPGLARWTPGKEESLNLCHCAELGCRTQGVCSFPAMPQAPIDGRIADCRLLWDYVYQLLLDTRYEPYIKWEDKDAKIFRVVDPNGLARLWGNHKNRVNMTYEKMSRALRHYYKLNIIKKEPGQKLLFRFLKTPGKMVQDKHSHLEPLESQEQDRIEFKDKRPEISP
In a few lines: as §1

In the next test the target is ETV6 (Homo sapiens, UniProt P41212 1-452). In a few lines:
as §1

Another test has as its target ETV1 (Homo sapiens, UniProt P50549 1-477). In a few lines: as §1
In a further test the target is T10, ETV3L (Homo sapiens, UniProt Q6ZN32 1-361).
T10 sequence: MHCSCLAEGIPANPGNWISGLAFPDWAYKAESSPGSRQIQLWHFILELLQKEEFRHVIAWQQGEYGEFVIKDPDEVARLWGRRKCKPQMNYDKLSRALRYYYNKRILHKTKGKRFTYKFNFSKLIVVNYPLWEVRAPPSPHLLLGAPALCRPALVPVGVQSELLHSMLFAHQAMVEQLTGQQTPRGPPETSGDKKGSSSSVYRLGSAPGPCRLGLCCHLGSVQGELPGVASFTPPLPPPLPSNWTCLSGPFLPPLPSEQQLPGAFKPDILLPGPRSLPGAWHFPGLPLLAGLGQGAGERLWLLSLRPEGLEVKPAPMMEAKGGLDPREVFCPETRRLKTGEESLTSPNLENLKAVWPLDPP
Summed up: as §1

In the next test the target is T11, ETV3 (Homo sapiens, UniProt P41162-2 1-143).
T11 sequence: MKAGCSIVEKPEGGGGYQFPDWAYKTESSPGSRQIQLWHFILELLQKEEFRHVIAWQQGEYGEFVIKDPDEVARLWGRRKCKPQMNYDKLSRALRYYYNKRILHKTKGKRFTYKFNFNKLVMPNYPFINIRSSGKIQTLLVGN
Summed up: as §1

Chain of ETV5 (P41161 whole entry): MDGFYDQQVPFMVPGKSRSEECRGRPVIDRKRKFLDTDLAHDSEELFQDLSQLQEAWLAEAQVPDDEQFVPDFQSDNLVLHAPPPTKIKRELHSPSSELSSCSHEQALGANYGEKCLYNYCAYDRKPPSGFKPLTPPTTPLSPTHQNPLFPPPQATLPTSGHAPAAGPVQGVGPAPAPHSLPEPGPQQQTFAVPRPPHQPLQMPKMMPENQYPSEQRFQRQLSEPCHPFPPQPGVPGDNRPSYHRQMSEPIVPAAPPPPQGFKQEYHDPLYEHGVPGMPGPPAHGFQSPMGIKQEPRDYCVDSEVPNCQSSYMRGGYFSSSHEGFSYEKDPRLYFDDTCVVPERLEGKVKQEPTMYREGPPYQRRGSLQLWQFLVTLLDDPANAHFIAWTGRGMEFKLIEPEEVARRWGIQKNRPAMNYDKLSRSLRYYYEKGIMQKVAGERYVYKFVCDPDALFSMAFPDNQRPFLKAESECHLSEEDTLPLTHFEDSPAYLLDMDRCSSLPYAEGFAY
Chain of ETV6 (P41212 whole entry): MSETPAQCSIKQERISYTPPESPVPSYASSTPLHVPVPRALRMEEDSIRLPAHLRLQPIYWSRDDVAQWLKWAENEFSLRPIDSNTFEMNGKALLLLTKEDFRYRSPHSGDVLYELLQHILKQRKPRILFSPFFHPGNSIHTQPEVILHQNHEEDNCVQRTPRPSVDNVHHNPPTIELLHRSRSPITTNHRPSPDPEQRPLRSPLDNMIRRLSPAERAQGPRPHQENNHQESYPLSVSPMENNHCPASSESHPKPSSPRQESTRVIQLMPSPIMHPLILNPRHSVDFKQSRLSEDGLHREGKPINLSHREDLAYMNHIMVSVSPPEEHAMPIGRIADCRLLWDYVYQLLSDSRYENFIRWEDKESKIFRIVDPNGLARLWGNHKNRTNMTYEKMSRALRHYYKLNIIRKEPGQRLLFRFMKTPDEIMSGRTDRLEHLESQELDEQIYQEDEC
Chain of ETV1 (P50549 whole entry): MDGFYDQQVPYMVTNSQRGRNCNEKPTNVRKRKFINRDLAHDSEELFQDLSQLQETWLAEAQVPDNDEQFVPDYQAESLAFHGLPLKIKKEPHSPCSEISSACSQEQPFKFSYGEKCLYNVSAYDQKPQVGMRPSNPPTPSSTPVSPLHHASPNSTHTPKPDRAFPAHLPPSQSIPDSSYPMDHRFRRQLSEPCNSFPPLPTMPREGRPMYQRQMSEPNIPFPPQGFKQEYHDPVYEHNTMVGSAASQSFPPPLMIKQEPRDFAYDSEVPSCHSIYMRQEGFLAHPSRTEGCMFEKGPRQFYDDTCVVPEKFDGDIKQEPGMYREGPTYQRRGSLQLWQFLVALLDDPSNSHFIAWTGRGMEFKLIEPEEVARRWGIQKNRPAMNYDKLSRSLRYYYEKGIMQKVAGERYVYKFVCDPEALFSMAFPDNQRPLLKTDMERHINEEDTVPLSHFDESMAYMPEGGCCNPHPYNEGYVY

For the sequence TGGGAA, the binding signal is 1.08 fold enrichment (6-mer frequency, TF over GST control) with ELK1; 1.05 fold enrichment (6-mer frequency, TF over GST control) with GABPA; 1.02 fold enrichment (6-mer frequency, TF over GST control) with ERG; 1.04 fold enrichment (6-mer frequency, TF over GST control) with EHF; 1.21 fold enrichment (6-mer frequency, TF over GST control) in the test with SPI1; 1.05 fold enrichment (6-mer frequency, TF over GST control) in the test with SPIB. For the same sequence, the binding signal with ETV5 is 1.04 fold enrichment (6-mer frequency, TF over GST control); with ETV2, 1.02 fold enrichment (6-mer frequency, TF over GST control); in the test with ELF3 it was 1.13 fold enrichment (6-mer frequency, TF over GST control); with ERF it was 1.04 fold enrichment (6-mer frequency, TF over GST control); with ETS2, 1.02 fold enrichment (6-mer frequency, TF over GST control); with ETV7, 1.09 fold enrichment (6-mer frequency, TF over GST control). Besides, in the test with ETV6, the binding signal was 1.17 fold enrichment (6-mer frequency, TF over GST control).

As for AGGATG, the binding signal is 1.1 fold enrichment (6-mer frequency, TF over GST control) with ERG; 1.09 fold enrichment (6-mer frequency, TF over GST control) with EHF; 1.1 fold enrichment (6-mer frequency, TF over GST control) with SPIB; 1.09 fold enrichment (6-mer frequency, TF over GST control) with ETV5; 1.05 fold enrichment (6-mer frequency, TF over GST control) with ETV1; 1.06 fold enrichment (6-mer frequency, TF over GST control) in the test with ETV3L. Further, the binding signal in the test with ETS2 is 1.07 fold enrichment (6-mer frequency, TF over GST control); in the test with ETV7, 1.04 fold enrichment (6-mer frequency, TF over GST control); in the test with ETV3 it was 1.13 fold enrichment (6-mer frequency, TF over GST control); in the test with ETV6 it was 1.08 fold enrichment (6-mer frequency, TF over GST control).
